Reference: PubChem BioAssay AID360 (National Center for Advancing Translational Sciences (NCATS), 2006)
Among all 48,000 compounds or so, about 550 (1.1%) were called active. Roughly 4% stayed inconclusive and do not appear here. This is one part of a sample in which actives are shown more often than they occur. No stated cut-off is given here; in the data, active means potency below about 15 µM; inconclusive means mostly about 16 µM to 33 µM; inactive means weaker than that.

What follows are compounds tested against Lysosomal acid glucosylceramidase (Homo sapiens) (UniProt P04062) (assay: Glucocerebrosidase). Conditions: purified enzyme, resorufin glucoside fluorescence (screen aimed at inhibitors), 20 min.
Excerpt: NCGC Assay Overview: Beta-glucocerebrosidase catalyzes the hydrolysis of beta-glucocerebroside to glucose and ceramide. The inherited deficiency of beta-glucocerebrosidase results in Gaucher disease, which is characterized by a wide variety of symptoms including hepatosplenomegaly, anemia, thrombocytopenia, bony lesions and bone marrow infiltration with characteristic storage cells, known as Gaucher cells. There are also forms of the disorder affecting the central nervous system. Patients with the same genotypes can manifest with diverse clinical presentations and it is believed that improper folding and trafficking of beta-glucocerbrosidase may contribute to the phenotypes observed. Low molecular weight molecules, acting as chaperones, may potentially restore trafficking of misfolded beta-glucocerebrosidase from the endoplasmic reticulum to the lysosomes, thereby enhancing functional lysosomal beta-glucocerebrosidase activity. Using normal beta-glucocerebrosidase, an assay was developed to screen for small molecule inhibitors that could potentially act as molecular chaperones on the mutant forms [developed with NIH investigator Dr. Ellen Sidransky's laboratory]. Two pro-fluorescent substrates were chosen for two screens against a small molecule library. One beta-glucocerebrosidase assay used Resorufin beta-D-Glucopyranoside (Marker Gene Technology Inc.), generating a red fluorescent product. The second assay used Fluorescein di-beta-D-Glucopyranoside, generating a blue fluorescent product. […] The IC50 values of Conduritol B Epoxide, a known glucocerebrosidase inhibitor, were determined to be 87.5 uM and 117 uM, respectively. The use of two difference pro-fluorescent substrates in the screens helped to eliminate false positives. All compounds were screened in a titration series resulting in AC50s (e.g., IC50s or EC50s).
NCGC Assay Protocol Summary: Both enzyme and substrate were diluted in buffer composed of 50mM citric acid/KH2PO4, 10mM sodium taurocholate and 0.01% tween-20 at pH 5.9. The final concentration of the enzyme was 0.2 nM in both assays. The compound library was titrated in 7 to 15 concentrations for the primary screens with a final concentration ranging from 0.6 nM to 50 uM. This particular assay protocol is for the "red" substrate, and it was performed in 1536-well plate format as follows: Red fluorescence substrate assay: 2 uL enzyme 23 nL compound 1 uL substrate (final concentration of 30 uM) Incubate at room temperature (RT) for 20 minutes Read the plate in Viewlux plate reader (Ex=548(7) and Em=600(10)).
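Further: the screen sought inhibitors.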
Potency means the concentration at half of the fitted maximal effect.

Chain of Lysosomal acid glucosylceramidase (Homo sapiens) (P04062 whole entry, looked up): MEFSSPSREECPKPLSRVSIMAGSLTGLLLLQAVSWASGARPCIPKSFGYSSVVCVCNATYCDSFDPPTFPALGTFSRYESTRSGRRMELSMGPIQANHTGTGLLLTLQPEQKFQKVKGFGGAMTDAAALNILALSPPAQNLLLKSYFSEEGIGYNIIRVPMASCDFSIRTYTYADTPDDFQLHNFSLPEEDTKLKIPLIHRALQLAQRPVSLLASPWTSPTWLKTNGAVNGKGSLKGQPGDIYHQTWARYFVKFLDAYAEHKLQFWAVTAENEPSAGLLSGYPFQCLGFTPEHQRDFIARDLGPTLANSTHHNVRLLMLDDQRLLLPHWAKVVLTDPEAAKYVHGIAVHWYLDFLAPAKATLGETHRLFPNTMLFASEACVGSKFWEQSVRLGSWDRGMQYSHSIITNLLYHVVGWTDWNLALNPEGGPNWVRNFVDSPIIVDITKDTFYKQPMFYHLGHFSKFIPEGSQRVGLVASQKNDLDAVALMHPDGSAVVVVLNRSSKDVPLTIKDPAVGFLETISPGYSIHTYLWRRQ

Compound	Potency
Cc1cc(Cl)c(S(=O)(=O)NCCC(=O)O)cc1OCC(N)=O	> 76.9 µM (inactive)
CC(C)C(c1nnnn1C1CCCC1)N1CCN(c2ccccc2F)CC1 (stereo not drawn)	45 µM (inactive)
CN(C(=O)COc1ccccc1)c1nnc(-c2ccncc2)s1	> 76.9 µM (inactive)
Cc1occc1C(=O)Nc1cccc(Cn2cccn2)c1	> 76.9 µM (inactive)
Cc1cccc2cc(C#N)c(N3CCCC3)nc12	> 76.9 µM (inactive)
Cc1ccc(C(=O)CSc2nnc(Cn3nnc4ccccc43)n2C)cc1	> 76.9 µM (inactive)
CCOC(=O)c1c(C)[nH]c(C(=O)NCc2ccccc2OC)c1C	> 76.9 µM (inactive)
COC(=O)c1ccc(C2C3=C(Nc4nnnn42)c2ccccc2OC3)cc1 (stereo not drawn)	8.19 µM (active)
COC(=O)c1ccc(C2NC(=O)NC(C)=C2C(=O)N(C)C)cc1 (stereo not drawn)	> 76.9 µM (inactive)
CSc1cccc(NC(=O)C2CCCN2S(=O)(=O)c2ccc3c(c2)CCC(=O)N3)c1 (stereo not drawn)	10.1 µM (active)
Cc1cc(=O)cc(C)[nH]1	> 76.9 µM (inactive)
O=C(O)CCC(=O)N(Cc1cccs1)Cc1cccs1	> 76.9 µM (inactive)
CCCn1c(=O)c(-c2ccccc2)c(O)c2ccccc21	> 76.9 µM (inactive)
C=CCn1c(C(C)NC(=O)CC)nc2ccccc21 (stereo not drawn)	> 76.9 µM (inactive)
Cn1c(CN2CCOCC2)nc2cc(NC(=O)c3ccc(Cl)cc3)ccc21	52.2 µM (inactive)
CCCc1nnc(NC(=O)CN2C(=O)c3ccccc3S2(=O)=O)s1	> 76.9 µM (inactive)
CC1(C)CC(CCC(=O)Nc2ccccc2Cl)C(=O)O1 (stereo not drawn)	> 76.9 µM (inactive)
Fc1ccc(-c2nnc3sc(-c4ccc5c(c4)OCO5)nn23)cc1	> 76.9 µM (inactive)
CCN1C(=O)/C(=C\N2CCN(c3cccc(Cl)c3)CC2)SC1=S	7.83 µM (active)
Cc1ccc(S(=O)(=O)NCc2csc(C)n2)c(C)c1	> 76.9 µM (inactive)
Cc1cc(C)cc(N(C(C)C(=O)Nc2c(C)n(C)n(-c3ccccc3)c2=O)S(C)(=O)=O)c1 (stereo not drawn)	> 76.9 µM (inactive)
O=C(COc1ccc(F)cc1)N(CC1=CCS(=O)(=O)C1)c1ccccc1	> 76.9 µM (inactive)
Cc1cccc(NC(=O)COc2ccccc2C)n1	> 76.9 µM (inactive)
CCNc1nc(N)nc(Oc2ccc(OCC)nn2)n1	> 76.9 µM (inactive)

Compound	Potency
COc1ccc(-c2nc(-c3ccccc3)no2)c(OC)c1	> 76.9 µM (inactive)
COCCCn1c(CCC(=O)O)ccc1-c1ccc(F)cc1	> 76.9 µM (inactive)
O=C(NCCCNC(=O)NC1CCCCC1)NC1CCCCC1	> 76.9 µM (inactive)
Cc1cc(C)c2nc(N3CCCC3)c(C#N)cc2c1	> 76.9 µM (inactive)
CCN(CC)C(=O)CCC(=O)Nc1ccc(C(=O)OC)cc1	> 76.9 µM (inactive)
COc1ccc(-n2nnnc2SCC(=O)c2ccc(OC)c(OC)c2)cc1	> 76.9 µM (inactive)
Cc1ccccc1OCC(=O)Nc1ccc(N2CCN(C(=O)C(C)C)CC2)c(Cl)c1	2.17 µM (active)
O=C(O)C1CCCN1S(=O)(=O)c1ccc2c(c1)CCC2 (stereo not drawn)	> 76.9 µM (inactive)
Cc1cc(N2CCCC2)n2nc(C)c(-c3ccccc3)c2n1	7.9 µM (active)
O=C(Cn1c(=S)nc2ccccn21)N1CCc2ccccc2C1	> 76.9 µM (inactive)
CC1CCN(C(=O)Cn2cc(C(=O)c3ccco3)c3ccccc32)CC1	12.7 µM (active)
O=S(=O)(c1cccc(-c2nnc(SC(F)F)n2-c2ccccc2)c1)N1CCCCC1	> 76.9 µM (inactive)
COc1cccc(C2/C(=C(/O)c3ccncc3)C(=O)C(=O)N2CCCN(C)C)c1 (stereo not drawn)	> 76.9 µM (inactive)
COc1ccc(N2CCN(C(=O)CSc3nnc4ncccn34)CC2)cc1	> 76.9 µM (inactive)
CCOC(=O)CSc1nnc(-c2ccco2)n1C	> 76.9 µM (inactive)
COC(=O)C(CC(=O)Nc1cc(C)ccc1C)Nc1ccccc1OC (stereo not drawn)	> 76.9 µM (inactive)
O=C(CSc1nnc(-c2ccco2)n1CC1CCCO1)c1ccccc1 (stereo not drawn)	> 76.9 µM (inactive)
CCOc1cc(C2C(C(=O)OC)=CN(C3CCCC3)C=C2C(=O)OC)cc(Br)c1O	6.06 µM (active)
COc1ccccc1OCCC(=O)OCC(=O)NC(=O)NC(C)(C)C	> 76.9 µM (inactive)
Cc1cc(C)nc(N2CCN(c3ncnc4c3oc3ccccc34)CC2)n1	> 76.9 µM (inactive)
CCOC(=O)C1CCN(C(=O)Cn2cc(C#N)c3ccccc32)CC1	> 76.9 µM (inactive)
COC(=O)Cc1c(C)c2ccc(OCC(=O)NCc3ccc4c(c3)OCO4)cc2oc1=O	> 76.9 µM (inactive)
Cc1ccc2c(NC(=O)C3CC3)cccc2n1	> 76.9 µM (inactive)
O=C(O)c1ccc(-n2cccc2)cc1O	> 76.9 µM (inactive)

Compound	Potency
COc1ccc(-c2nnc(SCC(=O)c3ccco3)n2-c2ccccc2)cc1	> 76.9 µM (inactive)
C=CCn1c(SCc2cc(C(=O)OC)c(C)o2)nnc1-c1ccncc1	> 76.9 µM (inactive)
CCc1ccccc1N(CC(=O)N1CCN(c2ccccc2F)CC1)S(C)(=O)=O	> 76.9 µM (inactive)
c1ccc(-c2cc(-c3nnc4sc(-c5ccccn5)nn34)[nH]n2)cc1	> 76.9 µM (inactive)
Cc1ccc2nc(S(=O)(=O)O)[nH]c2c1	> 76.9 µM (inactive)
COc1ccc(C2C(C(=O)Nc3ccccc3OC)=C(C)Nc3nnnn32)c(OC)c1 (stereo not drawn)	> 76.9 µM (inactive)
O=C(Nc1ccccc1C(F)(F)F)c1cc(-c2ccc(O)cc2)on1	13.4 µM (active)
COc1ccc(N2CCN(Cc3cc(=O)oc4ccc5ccccc5c34)CC2)cc1	5.96 µM (active)
CCOc1ccc(NC(=O)N2CCN(CC)CC2)cc1	11.1 µM (active)
COc1ccc(C2C3=C(CC(C)(C)CC3=O)Oc3ncn4nc(-c5cccnc5)nc4c32)cc1OC (stereo not drawn)	> 76.9 µM (inactive)
CCCCC(=O)Nc1ccc2c(c1)OCCO2	> 76.9 µM (inactive)
CCn1c(SCC(=O)Nc2cc(C)c(Cl)cc2OC)nnc1-c1ccco1	> 76.9 µM (inactive)
CCC(c1nnnn1Cc1ccccc1)N(Cc1cc2cc(OC)ccc2[nH]c1=O)CC1CCCO1 (stereo not drawn)	> 76.9 µM (inactive)
CC(NC(=O)c1cc(-c2ccccc2)on1)c1ccccc1 (stereo not drawn)	> 76.9 µM (inactive)
O=C(CSc1n[nH]c(-c2cccnc2)n1)Nc1ccnc2ccccc12	> 76.9 µM (inactive)
COC(=O)Cn1cc(C(=O)c2cccs2)c2ccccc21	> 76.9 µM (inactive)
CC(C)(C)Oc1ncc(Br)c(OC(C)(C)C)n1	> 76.9 µM (inactive)
CCOC(=O)c1sc(N(Cc2ccccc2)C(=O)CN2C(=O)CN(C)C2=O)nc1C	> 76.9 µM (inactive)
O=S(=O)(c1cccc(S(=O)(=O)N2CCC(n3nnc4ccccc43)CC2)c1)N1CCCCC1	10.5 µM (active)
Cc1ccccc1-c1nnn(CC(=O)c2ccc(S(=O)(=O)N3CCCC3)cc2)n1	> 76.9 µM (inactive)
CCOc1ccc(NC(=O)Nc2ccc(N(C)C(C)=O)cc2)cc1	> 76.9 µM (inactive)
COc1ccc2[nH]c(=O)c(CN(Cc3nnnn3CCc3ccccc3)CC3CCCO3)cc2c1 (stereo not drawn)	35.8 µM (inactive)
CCOc1cc(N2CCOCC2)c(OCC)cc1NC(=O)COc1cccc2cccnc12	> 76.9 µM (inactive)
CC(C)CCNc1nc(N2CCCC2)c2c(c1C#N)CCN(C)C2	12.7 µM (active)

Compound	Potency
CCC(=O)Nc1cccc(NC(=O)CSc2nnc(-c3ccc(NS(C)(=O)=O)cc3)n2C)c1	> 76.9 µM (inactive)
Cn1c(=O)[nH]c(=O)c2c1nc(N1CCCCCC1)n2CC(=O)c1ccccc1	> 76.9 µM (inactive)
Cc1ccc(-c2noc(CCC(N)=O)n2)cc1	> 76.9 µM (inactive)
CCCCC(=O)Nc1ccc(C(=O)NCCCn2ccnc2)cc1	5.11 µM (active)
COc1ccc(S(=O)(=O)N2CCCC2)c(C)c1C	> 76.9 µM (inactive)
CCOc1ccc(NC(=O)N2CC=C(n3c(=O)[nH]c4ccccc43)CC2)cc1	> 76.9 µM (inactive)
COC(=O)c1c(NC(=O)CSc2nc3c(c(=O)n(C)c(=O)n3C)n2C(C)C)sc(C)c1C	> 76.9 µM (inactive)
Cc1ccc(OCC(=O)Nc2ccc(-c3nc4ncccc4o3)cc2)cc1	> 76.9 µM (inactive)
Cn1c(=O)n(C)c(=O)n(CC(=O)N2CCCCC2)c1=O	> 76.9 µM (inactive)
Cc1ccc(C2(c3ccc(C)cc3)NC(=O)N(Cc3c(C)noc3C)C2=O)cc1	> 76.9 µM (inactive)
O=C(CS(=O)(=O)Cc1ccccc1)NCC1CCCO1 (stereo not drawn)	> 76.9 µM (inactive)
COc1ccc(CC(=O)Nc2ccc3c(c2)CCC3)cc1S(=O)(=O)N1CCOCC1	> 76.9 µM (inactive)
Cc1nc2c(-c3ccccc3)c(C)[nH]n2c(=O)c1Cl	5.44 µM (active)
COc1cccc(NC(=O)CN(C)S(=O)(=O)c2ccc(C)cc2)c1	> 76.9 µM (inactive)
Cc1ccc(F)cc1NC(=O)c1ccc2c(c1)OCO2	> 76.9 µM (inactive)
CC(Sc1nncn1C)C(=O)Nc1ccccc1-c1ccccc1 (stereo not drawn)	> 76.9 µM (inactive)
Cc1nc(SCC(=O)Nc2cc(C)on2)c2c3c(sc2n1)CCCC3	15.3 µM (active)
C/C(O)=C\c1nc(=O)c2c(C)cc(C)nc2n1-c1ccccc1	> 76.9 µM (inactive)
O=C(C1CCC(C(=O)N2CCCC2)CC1)N1CCCC1 (stereo not drawn)	> 76.9 µM (inactive)
Fc1ccc(Cn2nnnc2C(c2cccs2)N2CCCCCC2)cc1 (stereo not drawn)	> 76.9 µM (inactive)
CCOC(=O)Cc1c(C)nc2c(C#N)c(C)nn2c1C	> 76.9 µM (inactive)
